These results are taken from PubChem BioAssay (NCI).

Compounds without any hit were thinned out: in the full panel of roughly 79,000, 15% have a hit. A number with no mark means an inactive call. The source made the active and inactive calls. Rule as the data show it: active = growth inhibition above about 70%; inactive = the rest.

The nature of assay [1]: NCI Yeast Anticancer Drug Screen. Data for the rad50 strain (AID 155).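 Also: 0% = growth of vehicle-only cultures of the same strain.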 Particulars: S. cerevisiae rad50 strain growth inhibition; at 50.0 µM; hits give high values. The method in brief:
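Vehicle-treated cultures provide the reference for the growth inhibition reported for compound-exposed, repair-deficient yeast.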

The nature of assay [2]: NCI Yeast Anticancer Drug Screen. Data for the mec2-1 strain (AID 157). As to conditions: S. cerevisiae mec2-1 strain, at 50.0 µM, hits give high values. The method in brief: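 Cells of the genetically defined mec2-1 yeast strain are incubated with test compound. Inhibition of growth is calculated against vehicle-treated controls.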
Assay [3] in a line: NCI Yeast Anticancer Drug Screen. Data for the sgs1 mgt1 strain (AID 161).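 Also: 0% = growth of cultures given vehicle only.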 Particulars: S. cerevisiae sgs1 mgt1 strain, at 50.0 µM, hits give high values. The method in brief: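 Mutant yeast exposed to compound; growth scored against vehicle-only wells.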
Assay [4] can be described thus: NCI Yeast Anticancer Drug Screen. Data for the cln2 rad14 strain (AID 165).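 Also: 0% = growth equal to vehicle treated cultures.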 As to conditions: S. cerevisiae cln2 rad14 strain, at 50.0 µM, hits give high values. The method in brief: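 The screen exposed genetically defined yeast (cln2 rad14) to test compounds and scored growth inhibition relative to vehicle-treated controls.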
Assay [5] is described as follows: NCI Yeast Anticancer Drug Screen. Data for the bub3 strain (AID 167). Particulars: S. cerevisiae bub3 mutant strain, at 50.0 µM, hits give high values. The method in brief:
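Mutant yeast screening strain plus compound; vehicle-treated cultures serve as the 0% inhibition reference.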

The nature of assay [6]: NCI Yeast Anticancer Drug Screen. Data for the mlh1 rad18 strain (AID 175). As to conditions: S. cerevisiae mlh1 rad18 strain growth inhibition; at 50.0 µM; hits give high values. In outline:
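Compound-treated yeast growth, normalised to vehicle controls. Strain bears defined DNA repair mutations.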

On to `COc1ccccc1NC(=O)NCCCCCCNC(=O)Nc1ccccc1OC`, for which the growth inhibition in assay [1] was -25.6%; in assay [2], -2.55%; in assay [3] it was 2.1%; in assay [4], -39.9%; in assay [5], 0.85%; in assay [6], 13.4%.

As to `Cc1ccc(S(=O)(=O)C(c2ccccc2)C(Br)C(=O)c2ccccc2)cc1` (stereo not given), the growth inhibition in assay [1] was -0.25%; in assay [2], 0.35%; in assay [3], 18.2%; in assay [4], 7.3%; in assay [5], 1.55%; in assay [6], -8.4%.

Take `CC(C)N(C(=S)/N=C1/SC(C)S(=O)(=O)N1C)C(C)C` (stereo not given): the growth inhibition is -4.95% in assay [1]; 13.6% in assay [2]; -5.95% in assay [3]; -4.5% in assay [4]; -10.8% in assay [5]; 5.45% in assay [6].

In the case of `C=C1/C=C/C=C(/C)C(=O)Nc2c(C=O)c(O)c3c4c(c(C)c(O)c3c2O)OC(C)(O/C=C/C(OC)C(C)C(OC(C)=O)C(C)C(O)C(C)C1O)C4=O` (stereo not given), the growth inhibition in assay [1] is 24.1%; in assay [2] it was 33.5%; in assay [3], 16.4%; in assay [4], 34.2%; in assay [5] it was 20.4%; in assay [6], 32.5%.

As for `N#C/C(=C\c1c(Cl)cccc1Cl)c1ccc([N+](=O)[O-])cc1`, the growth inhibition was 7.65% in assay [1]; -0.2% in assay [2]; 16% in assay [3]; -4.45% in assay [4]; 48.8% in assay [5]; 5.1% in assay [6].

As for `N#CC1=C(N)N(c2ccccc2)C(c2ccco2)C1(C#N)C#N` (stereo not given), the growth inhibition in assay [1] was 4.85%; in assay [2], 13.3%; in assay [3], 9.85%; in assay [4], 3.35%; in assay [5] it was -13.7%; in assay [6], 6.25%.

On to `O=C(O)CC(NC(=O)c1cnc2ccccc2n1)C(=O)O` (stereo not given), for which the growth inhibition in assay [1] is -3.65%; in assay [2], -9.85%; in assay [3] it was 4.3%; in assay [4], -17.1%; in assay [5], 12.7%; in assay [6], -1%.

Regarding `COc1cc2ccc1OCc1cccc(n1)COc1ccc(cc1OC)C=NCCNCCN=C2`, the growth inhibition is -4.6% in assay [1]; -22.8% in assay [2]; -14.9% in assay [3]; -21.8% in assay [4]; -17.3% in assay [5]; -17.4% in assay [6].

For the molecule `CC(=O)OCc1ccc([N+](=O)[O-])cc1`, the growth inhibition is -1.65% in assay [1]; 0.25% in assay [2]; -8.8% in assay [3]; 8.05% in assay [4]; -6.05% in assay [5]; 6.1% in assay [6].

On to `CC(C)CC(NC(=O)C(C)NC(=O)C(NC(=O)OCc1ccccc1)C(C)O)C(=O)NC(CC(C)C)C(=O)NCC(=O)NN` (stereo not given), for which the growth inhibition in assay [1] is 12.1%; in assay [2] it was 1.9%; in assay [3], 0.05%; in assay [4], -0.3%; in assay [5], -5.1%; in assay [6], -15.6%.

Take `O=S(=O)(O)C(O)c1ccncc1` (stereo not given): the growth inhibition in assay [1] was -38.2%; in assay [2], -41%; in assay [3], -6.15%; in assay [4] it was -1.8%; in assay [5], -4.25%; in assay [6], -22.7%.

With `COc1ccc(Cl)cc1NC(=O)c1ccccc1C(=O)O`, the growth inhibition in assay [1] was 1.2%; in assay [2], 20.9%; in assay [3], -3.2%; in assay [4], -4.3%; in assay [5] it was 12.4%; in assay [6], -26.1%.

On to `COc1ccc(N=C(C)c2c(O)n(-c3ccccc3)[nH]c2=O)cc1`, for which the growth inhibition in assay [1] is 98.8% (active); in assay [2], 97.5% (active); in assay [3] it was 99.2% (active); in assay [4] it was 99.1% (active); in assay [5], 98.8% (active); in assay [6] it was 98.5% (active).

On to `COc1cc(-c2ccccc2)c(OC)cc1CCl`, for which the growth inhibition is 4.05% in assay [1]; 2.95% in assay [2]; 17.8% in assay [3]; 6% in assay [4]; 13.7% in assay [5]; 20% in assay [6].

For the molecule `CC(=O)C[n+]1ccccc1Sc1ccc(Cl)cc1`, the growth inhibition in assay [1] is 12.6%; in assay [2] it was -9.25%; in assay [3], 14.1%; in assay [4], 19.1%; in assay [5], 3.55%; in assay [6], 56.7%.

`C[Si](C)(C)CN=P(c1ccccc1)(c1ccccc1)c1ccccc1`: the growth inhibition was -29.6% in assay [1]; -12.4% in assay [2]; -19.2% in assay [3]; 17.4% in assay [4]; 3.7% in assay [5]; -4.8% in assay [6].

`Cc1ccc(S(=O)(=O)N2CN3CN(C2)CN(S(=O)(=O)c2ccc(C)cc2)C3)cc1`: the growth inhibition is 0.4% in assay [1]; -26.9% in assay [2]; -9.15% in assay [3]; 9.05% in assay [4]; 6.4% in assay [5]; -4.2% in assay [6].

Regarding `Cn1c(=O)c2[nH]c(N(CCO)N=O)nc2n(C)c1=O`, the growth inhibition is -9.25% in assay [1]; -8.2% in assay [2]; -4.25% in assay [3]; -7.35% in assay [4]; 13.3% in assay [5]; -26.4% in assay [6].

`O=[N+]([O-])c1ccc(OP2(Oc3ccc([N+](=O)[O-])cc3)=NP(Oc3ccc([N+](=O)[O-])cc3)(Oc3ccc([N+](=O)[O-])cc3)=NP(Oc3ccc([N+](=O)[O-])cc3)(Oc3ccc([N+](=O)[O-])cc3)=NP(Oc3ccc([N+](=O)[O-])cc3)(Oc3ccc([N+](=O)[O-])cc3)=N2)cc1`: the growth inhibition in assay [1] is -4.5%; in assay [2] it was -7.9%; in assay [3], -6.35%; in assay [4], -3.7%; in assay [5], -1.65%; in assay [6], -17.2%.

`Cc1cc(=NO)cc(C)n1O`: the growth inhibition in assay [1] was 43.5%; in assay [2] it was 21%; in assay [3] it was 54.9%; in assay [4], -3.3%; in assay [5] it was 3.55%; in assay [6], 7.85%.
